# The list is not random: actives were taken first. Their share in the collection is about 28%.
# CYP2C19 act: increases human CYP2C19 enzyme activity. P33261. recombinant CYP2C19, luciferin-H EGE luminescence; hits give high values; 0 = fully inhibited enzyme, 1 = untreated enzyme. activation factor at 5 µM. 96,000 tested, under 10 active;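 active = activation factor of at least 2 at 5 µM in the primary screen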;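 note: 0 = wells with 2.5 mM tranylcypromine and 1 = vehicle-only wells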
# DAT uptake mod: modulates human dopamine transporter uptake under cocaine; LLC-PK1 hDAT cells, [14C]-dopamine uptake with cocaine IC80; actives deviate in either direction; B-score at 10 µM; actives 1.3% (n = 110,000); AID 449768;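 active = Z score or B-score, a plate-position-corrected score, falls beyond the plate's 99.7% confidence bounds, in either direction; inactive = both scores lie inside the 99.7% bounds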;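 note: scored against the spread of the other compound wells on the same plate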
# CYP2C9 inhib: human CYP2C9 inhibition; inhibition, % at 5 µM; AID 777; actives 20% (n = 96,000); CYP2C9 Supersomes, luciferin-H conversion, luminescence; P11712;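 active = blocking of liver enzyme CYP2C9 beyond about 50% at 5 µM, limit read from the data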
# CYP2C19 inhib: blocks human cytochrome P450 2C19; P33261; AID 778; actives 21% (n = 96,000); CYP2C19 Supersomes, luciferin-H EGE luminescence, 30 min; inhibition, % at 5 µM;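 active = CYP2C19 inhibition above a set limit at 5 µM in the primary screen, cut at about 50% in these data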;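 note: plate controls were negative control wells for no effect and 2.5 mM tranylcypromine positive control for full effect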
# CYP2C9 activ: increases human cytochrome P450 2C9 activity; P11712; recombinant CYP2C9, luciferin-H conversion, luminescence; hits give high values; factor 1 = untreated enzyme, 0 = blocked; activation factor at 5 µM; actives 1.4% (n = 96,000); AID 1024;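 active = activation factor of 2 or more for CYP2C9 at a 5 µM dose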;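 note: 0 = sulfaphenazole-blocked wells and 1 = vehicle-only wells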
# D1 allo mod: allosteric modulators of human D1 dopamine receptor. HEK293 D1, CRE-luciferase, dopamine EC30 potentiation; actives deviate in either direction. P21728. actives 5.9% (n = 58,000). AID 641. B-score at 10 µM;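 active = luminescence count or its row- and column-corrected plate score outside the 99.7% band of the plate's sample wells, on either side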
# Numbers without * were called inactive; · = no result given.
SMILES,CYP2C19 act,DAT uptake mod,CYP2C9 inhib,CYP2C19 inhib,CYP2C9 activ,D1 allo mod
Fc1ccc(/C=C2\CCCC3=C2Nc2ncnn2C3c2ccc(F)cc2)cc1 (stereo not drawn),0.9,0.4,15,6,0.9,·
O=S(=O)(Nc1ccc2c(c1)nc1n2CCOC1)c1ccc(Cl)cc1,0.5,-1.8,73*,49,0.3,-0.42
O=C(CCC1CCCC1)NC1CCCCC1,0.4,2.8,28,57*,0.7,·
CC(C)CCNC(=O)C1CCC(=O)N1C(C)C (stereo not drawn),1.2,-1.5,-16,-20,1.2,·
COc1ccc(C2=NOC(C)(c3nnc(Cc4ccccc4)o3)C2)cc1 (stereo not drawn),·,-0.45,·,·,·,·
